EWS-Fli inh – EWS/Fli-driven NR0B1 reporter inhibitors, primary screen, A673 cells, NR0B1 luciferase, luminescence, MLPCN library; viability-normalised; inhibition, % at 12.6 µM; 0.67% of 350,000 active; AID 651661, 2012;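 active = mean inhibition of at least 50% after viability correction, with every replicate also passing that limit; inconclusive = mean reaches 50% but only one of two replicates passes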;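 also: firefly luciferase signal divided by Alamar Blue viability fluorescence both relative to DMSO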
Shn3 3UTR inh – reduction of Shn3 3'UTR firefly luciferase signal, primary screen, Schnurri-3 inhibitor project, cell-based, Clone20 osteoblasts, set 2 | Clone20 osteoblast Shn3 3'UTR firefly luciferase, 24 h | inhibition, % at 12.5 µM | 0.52% of 360,000 active | AID 588674, 2011;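 active = mean inhibition of at least 75% with every replicate also reaching 75%; inconclusive = mean inhibition at least 75% but some replicate below; inactive = mean inhibition below 75%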
LMP1 NFkB inh – EBV LMP1-driven NF-kappaB luciferase reporter inhibitors, primary screen, cell-based, luminescence, single point | inhibition, % at 12.5 µM | 0.69% of 350,000 active | LMP1-induced NF-kappaB luciferase reporter cells | AID 504558, 2011; in the data active = inhibition above about 41%; inconclusive = no clear call, values can overlap the other calls
MITF TRPM1 inh – inhibitors of MITF-dependent TRPM1 promoter reporter, primary screen, cell-based, SK-MEL-5, single point, luciferase. inhibition, % at 12.5 µM. 0.83% of 330,000 active. SK-MEL-5 TRPM1 promoter luciferase, 24 h. AID 488899, 2010;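 active = mean inhibition across replicates of 60% or more, whatever share of single replicates reaches that level; inconclusive = some that reach 60%, reason not given; inactive = mean inhibition across replicates below 60%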
PAX8 inh HTS – inhibitors of PAX8-driven TPO luciferase reporter, primary screen, RMG-I cells, single concentration | inhibition, % at 12.6 µM | SteadyGlo, 24 h | 1.2% of 360,000 active;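 active = mean replicate inhibition at least 60% with every replicate also reaching 60%; inconclusive = only one of the two criteria is met; inactive = mean below 60% and not all replicates reaching 60%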;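 also: luciferase light reporting Pax8 driven TPO promoter activity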
LGR2 inh – inhibitors of bursicon-induced LGR2 CRE-luciferase signal, primary screen, cell-based, HEK293, CRE-luciferase reporter, bursicon stimulation. inhibition, % at 9.99 µM. 0.35% of 380,000 active. Drosophila bursicon receptor LGR2 (rickets). AID 720647, 2013. bursicon-stimulated, 4 h;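 active = drop in luminescence signal, shown as inhibition above about 50% in the replicate tests, limit read from the data, passing the limit was not always enough; inconclusive = probably only some replicates passing the limit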;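 also: agonist challenge used bursicon conditioned medium at about half maximal strength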
Of the large screens only hits and unclear results are named; the others gave an inactive call. Hits are enriched below; roughly 2.2% of the tested compounds scored in any of these assays.

Nc1nonc1C(=O)NCCNCc1cc(Br)ccc1OCc1ccccc1F	Shn3 3UTR inh 85 (no result: EWS-Fli inh, PAX8 inh HTS, LGR2 inh)
COc1cccc(/C=N/NC(=O)CN2CC(c3ccccc3)CC2=O)c1OC (configuration not stated)	LMP1 NFkB inh 75, MITF TRPM1 inh 94 (no result: LGR2 inh)
CCCNC(=O)N1CC2(CCN(C(=O)C3CCCCC3)CC2)c2c([nH]c3cc(OC)ccc23)[C@H]1CO	none (no result: Shn3 3UTR inh, LMP1 NFkB inh, MITF TRPM1 inh, PAX8 inh HTS)
CCOC(=O)c1cnn(-c2ccccc2)c1NC(=O)CN1CCOCC1	LMP1 NFkB inh 63.3
COc1cc(C(=O)N2CCN(c3cccc(C)c3C)CC2)cc(OC)c1OC	EWS-Fli inh 61.3
CCN(CC(=O)Nc1ccccc1C(F)(F)F)C(=O)c1cc(S(=O)(=O)N(C)C)ccc1N1CCCC1	none
CCN(CC)c1ccc(/C=N/NC(=O)CNC(=O)C2COc3ccccc3O2)c(O)c1 (configuration not stated)	Shn3 3UTR inh 90.1 (no result: EWS-Fli inh)
COc1ccc(O)c(/C=N/NC(=O)c2ccc(N3CCCC3=O)cc2)c1	PAX8 inh HTS 106
CC1(c2ccc3ccccc3c2)NC(=O)N(CC(=O)N2CCN(Cc3ccc(C#N)cc3)CC2)C1=O (configuration not stated)	Shn3 3UTR inh 88 (no result: EWS-Fli inh, PAX8 inh HTS, LGR2 inh)
COc1ccc(NC(=O)N2CC(=O)N3[C@@H](CO)[C@H](c4ccc(/C=C/c5ccccc5)cc4)[C@@H]3C2)cc1	none (no result: Shn3 3UTR inh, LMP1 NFkB inh, MITF TRPM1 inh)
Nc1nccc(-c2cc(-c3ccc(Cl)cc3Cl)no2)n1	LGR2 inh 60
CO[C@@H]1CN(C)C(=O)c2cc(NS(C)(=O)=O)ccc2OC[C@H](C)N(Cc2cccnc2)C[C@H]1C	none (no result: Shn3 3UTR inh, LMP1 NFkB inh, MITF TRPM1 inh, PAX8 inh HTS)
COc1ccc(S(=O)(=O)Nc2cccc3c2O[C@@H](CN(C)C(=O)NC2CCCCC2)[C@@H](C)CN([C@@H](C)CO)C3=O)cc1	none (no result: Shn3 3UTR inh, LMP1 NFkB inh, MITF TRPM1 inh, PAX8 inh HTS)
O=C(C[C@H]1CC[C@@H]2[C@H](COC[C@H](O)CN2Cc2cccc(Cl)c2)O1)NCC1CCCCC1	none (no result: Shn3 3UTR inh, LMP1 NFkB inh, MITF TRPM1 inh)
COc1ccc(NC(=O)N(C)C[C@@H]2OCCCC[C@@H](C)Oc3ccc(NC(=O)C4CCCCC4)cc3C(=O)N([C@@H](C)CO)C[C@H]2C)cc1	none (no result: Shn3 3UTR inh, LMP1 NFkB inh, MITF TRPM1 inh, PAX8 inh HTS)
COc1ccc(-c2cc3ccc(F)cc3cn2)cc1	LGR2 inh 63
Cc1cc(C)cc(NC(=O)C2CCN(S(=O)(=O)c3ccc4c(c3)NC(=O)C(C)S4)CC2)c1 (configuration not stated)	none (no result: EWS-Fli inh)
C=CCC[C@H](Cc1ccc(F)cc1)C(=O)OC[C@@H](Cc1c[nH]c2ccccc12)NC(=O)[C@@H](CC=C)CC(=O)N(CCO)Cc1ccccc1	PAX8 inh HTS 83.6
O=C1c2ccccc2C(=Cc2cccnc2)c2ccccc21	none (no result: MITF TRPM1 inh, LGR2 inh)
Cc1cccc(CS(=O)(=O)c2ncc(Cl)c(C(=O)Nc3c(C)cccc3C)n2)c1	none (no result: EWS-Fli inh)
O=C(c1ccncc1)N1CCN(c2cc(-c3ccccc3)nc3cc(-c4cccc(Cl)c4)nn23)CC1	PAX8 inh HTS 68.2 (no result: MITF TRPM1 inh)
COc1ccc([C@H]2N[C@]3(CCCN(Cc4ccco4)C3=O)[C@H]3C(=O)N(Cc4ccccc4)C(=O)[C@@H]23)cc1	LMP1 NFkB inh 46.3 (no result: MITF TRPM1 inh)
CCCc1nnc(NC(=O)CS(=O)(=O)c2ccc(C)cc2)s1	none
CNC[C@@H](C)NC[C@@H](Cc1ccccc1)NCCc1ccccc1	none
